# From PubChem BioAssay
# Vaccinia mCherry: qHTS for Stage-Specific Inhibitors of Vaccinia Orthopoxvirus: mCherry Reporter Primary qHTS; 310,000 tested, 0.63% active; Potency, µM (doses to about 36.5 µM), inactives show at the highest dose activity change, negative = inhibition, most hits filed as inhibitors; Vaccinia virus mCherry reporter infection, fluorescence; calls by dose curve; tested in A549 cells; note: potency is the fitted concentration of half-maximal effect; nearly all actives have a fitted effect of over 35% in size
# Lassa entry inh: qHTS for Inhibitors of binding or entry into cells for Lassa Virus; 300,000 tested, 1.2% active; Lassa virus pseudotype entry inhibition, cell reporter; Potency, µM (doses to about 37.9 µM), inactives show top-dose activity change, negative = inhibition, hits mostly inhibitors; calls by dose curve; tested in HEK293 cells; note: potency is the fitted concentration of half-maximal effect; nearly all actives have a fitted effect of over 50% in size
# MARV entry inh: qHTS for inhibitors of binding or entry into cells for Marburg Virus. Marburg virus pseudotyped entry inhibition, cell reporter. Potency, µM (top dose mostly 37.8 µM), without a hit: top-dose activity change, negative = inhibition, most hits filed as inhibitors. 300,000 tested, 1.8% active. AID 540276, 2011; calls by dose curve; tested in HEK293 cells; note: potency is the fitted concentration of half-maximal effect
# FMDV antiviral: High Throughput Screening for Foot and Mouth Disease Virus Antivirals; FMDV antiviral cell-based qHTS; Potency, µM (titrated, usually from 57.9 µM), for inactives: top-dose activity change, negative = inhibition, hits mostly inhibitors; 410,000 tested, 1.2% active; AID 1159524, 2015; calls by dose curve; tested in HEK293T cells; note: read-out not given here; potency is the fitted concentration of half-maximal effect; nearly all actives have a fitted effect of over 45% in size
# Vaccinia Venus: qHTS for Stage-Specific Inhibitors of Vaccinia Orthopoxvirus: Venus Reporter Primary qHTS | 330,000 tested, 0.46% active | Vaccinia virus Venus reporter expression, fluorescence | Potency, µM (highest dose often 36.5 µM), for inactives: top-dose activity change, negative = inhibition, most hits filed as inhibitors; calls by dose curve; tested in A549 cells; note: potency is the fitted concentration of half-maximal effect; nearly all actives have a fitted effect of over 30% in size
# HCMV antiviral: qHTS Assay for inhibitors of the human cytomegalovirus (HCMV) | HFF cells, HCMV-luciferase reporter, 72 h; hits give low values | activity change, negative = inhibition, % at 57.5 µM | 410,000 tested, 4.5% active | AID 1259415, 2018; in the data active = activity change below about -60%; inconclusive = no clear call, values can overlap the other calls; inactive = above about -39%
#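 Human foreskin fibroblasts infected with luciferase-reporter HCMV at MOI 1 PFU/cell, compounds at two doses. Luciferase measured 72 h post infection; normalized to buffer-only basal and Salinomycin (10uM) controls.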
# Active calls of the source: *; i = inactive; ? = inconclusive; . = no result shown; [ ] = another dose, or the depositor's remark. In the library only some 6.5% were active in any assay of this set; here they are far more common. % is set by controls: 0 for no effect and ±100 for the full control effect.
SMILES,Vaccinia mCherry,Lassa entry inh,MARV entry inh,FMDV antiviral,Vaccinia Venus,HCMV antiviral
CCOC(=O)c1ccc(NC(=O)c2cccc(S(=O)(=O)N3c4ccccc4CC3C)c2)s1 (stereo not given),?,?,?,?,?,-69.4*
CCOC(=O)c1ccc(NC(=O)CCc2nc(-c3ccccc3)no2)cc1,-24.4%,?,?,20µM*,-27.6%,-3.2
C=CC[C@H](CC(=O)N(CCO)Cc1ccccc1)C(=O)N[C@H](COC(=O)[C@H](CC=C)CC(=O)OC(C)(C)C)Cc1c[nH]c2ccccc12,-21.2%,.,.,?,-27.8%,-11.5
Cc1nc2ccc(NC(=O)c3ccc(Cl)c(S(=O)(=O)N(C)c4ccccc4)c3)cc2s1,?,?,?,8.91µM*,?,-101.5*
O=C(c1cc2nc(-c3ccc(F)cc3)cc(C(F)(F)F)n2n1)N1CCCCC1c1cccnc1 (stereo not given),?,?,?,17.8µM*,?,-89.9*
COCOc1c2c(c(OCOC)c3c(OCOC)cccc13)/C(=N/NS(C)(=O)=O)C1=C2CCCC1,.,.,1.2%[14.2 µM],.,.,.
COc1ccc(OCc2nn3c(Cn4cnc5ccccc54)nnc3s2)cc1,-3.5%,-23.6%,?,?,-25.3%,-68.2*
COc1ccc2cc(/C=N/NC(=O)c3ccc(CN(c4cccc(Cl)c4Cl)S(C)(=O)=O)cc3)c(Cl)nc2c1,i,?,0.562µM*,?,-14.3%,37.5
CCN1C(=O)CCN(C2CCCC2)c2nc(Nc3ccc(C(=O)NC4CCN(C)CC4)cc3OC)ncc21,?,.,.,18.7%,?,-72.9*
CCOc1cc2[nH]c(=O)n(CCC(=O)N3CCN(c4cccc(Cl)c4)CC3)c(=O)c2cc1OCC,-7.1%,13.9%[46.1 µM],.,?,-0.4%,15.6
CCOc1ccc(-c2nonc2NC(=O)COc2ccccc2)cc1,-6.3%,4.4%[46.1 µM],.,24.9%,-11.6%,-7.9
COc1ccc(C(=O)O/N=C(\N)Cc2ccc(Cl)c(Cl)c2)cc1OC,?,?,?,?,?,18.0
O=[N+]([O-])c1ccc(N2CCN(Cc3ccc4c(c3)OCO4)CC2)nc1,?,?,?,?,-14.1%,12.4
CCOC(=O)C1CCN(c2nc3c(S(=O)(=O)c4ccc(Br)cc4)nnn3c3ccsc23)CC1,-13.7%,-12.0%[46.1 µM],.,-22.6%,-17.7%,17.4
CCN(CC)CCn1c(=N)n(CCOc2ccccc2)c2ccccc21,.,20.6µM*,4.11µM*,?,.,?
CC(NC(=O)c1cccnc1)c1nnc2n1CCN(Cc1ccc(-c3ccccc3Cl)o1)CC2 (stereo not given),i,.,.,10.9%,-15.9%,.
CNC(=O)[C@H]1O[C@@H](n2cnc3c(N)ncnc32)[C@H](O)[C@H]1O,.,.,35.4%,.,.,.
COCC(=O)Oc1c(Sc2ccccc2[N+](=O)[O-])c(C)nn1C(C)(C)C,i,15.9%,3.8%[46.1 µM],-10.0%,-6.0%,-101.1*
COc1ccc2c(c1)OC(C)CN(CCC(=O)NCC1OCCc3ccccc31)C2 (stereo not given),-15.4%,.,.,-5.2%,-7.2%,.
CCOC(=O)C1CSCCS(=O)(=O)N1Cc1cc(F)ccc1Br (stereo not given),.,.,?,.,.,-23.9
CCN1C(=O)/C(=C\c2nc3ccccc3c(=O)n2CC)c2ccccc21,i,-23.9%,?,25.1µM*,-22.9%,-93.8*
CCc1ccc2nc(N(CCCN(C)C)C(=O)c3ccc(S(=O)(=O)N(C)C4CCCCC4)cc3)sc2c1,?,?,?,-17.2%,61.9%,-85.9*
Cc1ccccc1-c1nc(CN2CCC(C(=O)NCCCN3CCCC(C)C3)CC2)c(C)o1 (stereo not given),i,?,?,-12.8%,-21.5%,-63.4*
